ChEMBL document CHEMBL3988442, “University of Dundee, Small-Polar-MMV Screening Library” (2021)
For part of these data: Measured potencies and affinities stand elsewhere.

Tests used:
Parameters in all cases: scale not given: direction of the effect not stated beside the values
[1] = target: Protein translocase subunit SecA (Escherichia coli (strain K12)) (UniProt P10408); assay: Assay to Identify E. coli SecA ATPase Inhibitors; type: functional; settings: 30 µM
[2] = target: T1, Ubiquitin-activating enzyme e1, putative (Leishmania donovani (strain BPK282A1)) (UniProt E9BSI1); assay: Leishmania donovani Ubiquitin Activating Enzyme (LdE1); type: functional; settings: 30 µM
T1 sequence (whole entry): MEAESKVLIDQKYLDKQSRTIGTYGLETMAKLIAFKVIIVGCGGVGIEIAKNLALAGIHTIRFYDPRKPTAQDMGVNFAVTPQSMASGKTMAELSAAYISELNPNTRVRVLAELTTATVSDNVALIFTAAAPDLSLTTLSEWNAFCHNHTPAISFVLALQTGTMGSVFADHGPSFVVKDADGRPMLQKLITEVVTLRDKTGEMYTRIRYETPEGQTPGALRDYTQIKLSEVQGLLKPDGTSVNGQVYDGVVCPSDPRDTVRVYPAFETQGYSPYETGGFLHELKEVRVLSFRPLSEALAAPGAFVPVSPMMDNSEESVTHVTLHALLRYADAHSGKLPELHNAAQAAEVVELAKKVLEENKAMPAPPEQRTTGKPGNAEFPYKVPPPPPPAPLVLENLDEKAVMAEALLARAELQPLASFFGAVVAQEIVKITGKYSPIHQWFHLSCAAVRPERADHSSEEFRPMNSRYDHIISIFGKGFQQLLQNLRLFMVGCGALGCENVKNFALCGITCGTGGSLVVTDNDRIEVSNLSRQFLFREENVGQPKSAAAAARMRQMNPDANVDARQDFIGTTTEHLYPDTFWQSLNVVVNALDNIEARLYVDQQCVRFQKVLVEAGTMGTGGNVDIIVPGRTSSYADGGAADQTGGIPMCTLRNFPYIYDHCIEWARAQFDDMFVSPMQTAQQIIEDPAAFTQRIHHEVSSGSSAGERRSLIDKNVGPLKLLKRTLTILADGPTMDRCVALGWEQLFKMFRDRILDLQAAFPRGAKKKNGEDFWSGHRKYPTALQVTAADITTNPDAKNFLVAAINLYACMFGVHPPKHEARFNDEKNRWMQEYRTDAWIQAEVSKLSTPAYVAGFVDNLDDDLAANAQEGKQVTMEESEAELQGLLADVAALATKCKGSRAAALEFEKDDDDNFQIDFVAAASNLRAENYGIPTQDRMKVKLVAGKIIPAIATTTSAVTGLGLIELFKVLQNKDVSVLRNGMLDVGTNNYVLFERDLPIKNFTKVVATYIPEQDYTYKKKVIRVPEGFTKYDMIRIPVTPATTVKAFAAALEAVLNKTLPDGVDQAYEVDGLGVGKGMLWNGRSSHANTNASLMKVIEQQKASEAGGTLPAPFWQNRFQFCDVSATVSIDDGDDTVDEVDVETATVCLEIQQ

[3] = target: Sialic acid-binding Ig-like lectin 9 (Homo sapiens) (UniProt Q9Y336); assay: Hs-Siglec9 ALPHAscreen SOP 20170721; settings: 10 µM
Trypanosoma cruzi = assay: Trypanosoma cruzi phosphomannomutase and mannose-1-phosphate guanylyltransferase assay; type: functional; settings: 10 µM
[4] = target: T2, Arginase-2, mitochondrial (Homo sapiens) (UniProt P78540); assay: in vitro enzyme assay to detect the production of urea directly proportional to the activity of Arginase II; type: functional; settings: 33.3 µM; further: in the data most compounds retested in dose-response had high values
T2 sequence (whole entry): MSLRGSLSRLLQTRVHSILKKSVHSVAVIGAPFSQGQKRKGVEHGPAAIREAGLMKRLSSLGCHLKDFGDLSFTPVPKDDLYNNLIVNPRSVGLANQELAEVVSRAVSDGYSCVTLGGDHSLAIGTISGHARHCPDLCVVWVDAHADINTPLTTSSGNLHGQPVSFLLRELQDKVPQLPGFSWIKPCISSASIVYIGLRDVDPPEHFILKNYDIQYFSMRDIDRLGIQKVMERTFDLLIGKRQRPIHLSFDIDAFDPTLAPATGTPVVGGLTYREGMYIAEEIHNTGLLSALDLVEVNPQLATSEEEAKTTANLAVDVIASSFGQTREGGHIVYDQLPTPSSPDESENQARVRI

[5] = target: T3, Proteasome subunit beta (Trypanosoma cruzi) (UniProt O96673); assay: Trypanosoma cruzi proteasome chymotrypsin-like activity (TcProtChymo) assay.; further: in the data most compounds retested in dose-response had high values; type: functional; settings: 9.37 µM
T3 sequence (whole entry): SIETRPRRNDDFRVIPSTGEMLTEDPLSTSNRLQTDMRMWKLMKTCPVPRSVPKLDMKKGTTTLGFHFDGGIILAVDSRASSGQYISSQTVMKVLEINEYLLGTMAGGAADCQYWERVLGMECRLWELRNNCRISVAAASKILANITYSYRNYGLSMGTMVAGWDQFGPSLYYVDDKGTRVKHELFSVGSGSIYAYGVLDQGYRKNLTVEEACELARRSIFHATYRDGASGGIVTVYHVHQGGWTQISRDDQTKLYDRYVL

Homo sapiens = organism: Homo sapiens; assay: To identify inhibition of the IFN signalling (Jak-Stat) pathway via expression of an eGFP reporter gene under the control of an IFN-stimulated response element (ISRE) containing MxA promoter.; type: functional; settings: 30 µM
[6] = target: T4, Tyrosyl-tRNA synthetase, putative (Trypanosoma cruzi (strain CL Brener)) (UniProt Q4DSP6); assay: Trypanosoma cruzi tyrosyl tRNA synthetase (TcYRS) _High Tyrosine SOP; type: functional; settings: 30 µM; further: in the data most compounds retested in dose-response had high values
T4 sequence (whole entry): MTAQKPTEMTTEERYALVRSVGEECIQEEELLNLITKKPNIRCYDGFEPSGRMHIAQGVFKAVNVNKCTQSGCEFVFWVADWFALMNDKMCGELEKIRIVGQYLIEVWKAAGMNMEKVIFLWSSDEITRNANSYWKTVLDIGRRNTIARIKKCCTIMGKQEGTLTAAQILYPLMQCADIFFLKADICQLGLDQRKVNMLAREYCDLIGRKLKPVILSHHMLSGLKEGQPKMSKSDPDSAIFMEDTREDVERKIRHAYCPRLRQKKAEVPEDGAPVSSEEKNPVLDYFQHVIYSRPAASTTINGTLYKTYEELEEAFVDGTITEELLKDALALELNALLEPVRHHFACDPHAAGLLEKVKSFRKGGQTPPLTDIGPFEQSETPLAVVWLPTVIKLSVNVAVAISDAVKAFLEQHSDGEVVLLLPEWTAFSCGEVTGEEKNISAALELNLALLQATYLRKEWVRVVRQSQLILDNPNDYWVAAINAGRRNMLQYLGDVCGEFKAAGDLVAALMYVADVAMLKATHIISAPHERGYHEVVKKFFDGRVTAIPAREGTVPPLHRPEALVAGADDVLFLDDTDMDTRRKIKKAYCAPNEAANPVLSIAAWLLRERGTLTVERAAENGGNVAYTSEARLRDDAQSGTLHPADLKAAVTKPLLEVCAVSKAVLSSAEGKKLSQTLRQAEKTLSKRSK

[7] = target: T4, Tyrosyl-tRNA synthetase, putative (Trypanosoma cruzi (strain CL Brener)); assay: Trypanosoma cruzi tyrosyl tRNA synthetase (TcYRS) SOP; type: functional; settings: 30 µM
[8] = target: Chromo domain-containing protein 1 (Saccharomyces cerevisiae (strain ATCC 204508 / S288c) (Baker's yeast)) (UniProt P32657); assay: ScCHD-1 Enzyme Inhibition Assay; type: functional; settings: 30 µM; further: in the data most compounds retested in dose-response had high values
Sequence of Chromo domain-containing protein 1 (Saccharomyces cerevisiae (strain ATCC 204508 / S288c) (Baker's yeast)) (P32657 whole entry, the tested form may be a part): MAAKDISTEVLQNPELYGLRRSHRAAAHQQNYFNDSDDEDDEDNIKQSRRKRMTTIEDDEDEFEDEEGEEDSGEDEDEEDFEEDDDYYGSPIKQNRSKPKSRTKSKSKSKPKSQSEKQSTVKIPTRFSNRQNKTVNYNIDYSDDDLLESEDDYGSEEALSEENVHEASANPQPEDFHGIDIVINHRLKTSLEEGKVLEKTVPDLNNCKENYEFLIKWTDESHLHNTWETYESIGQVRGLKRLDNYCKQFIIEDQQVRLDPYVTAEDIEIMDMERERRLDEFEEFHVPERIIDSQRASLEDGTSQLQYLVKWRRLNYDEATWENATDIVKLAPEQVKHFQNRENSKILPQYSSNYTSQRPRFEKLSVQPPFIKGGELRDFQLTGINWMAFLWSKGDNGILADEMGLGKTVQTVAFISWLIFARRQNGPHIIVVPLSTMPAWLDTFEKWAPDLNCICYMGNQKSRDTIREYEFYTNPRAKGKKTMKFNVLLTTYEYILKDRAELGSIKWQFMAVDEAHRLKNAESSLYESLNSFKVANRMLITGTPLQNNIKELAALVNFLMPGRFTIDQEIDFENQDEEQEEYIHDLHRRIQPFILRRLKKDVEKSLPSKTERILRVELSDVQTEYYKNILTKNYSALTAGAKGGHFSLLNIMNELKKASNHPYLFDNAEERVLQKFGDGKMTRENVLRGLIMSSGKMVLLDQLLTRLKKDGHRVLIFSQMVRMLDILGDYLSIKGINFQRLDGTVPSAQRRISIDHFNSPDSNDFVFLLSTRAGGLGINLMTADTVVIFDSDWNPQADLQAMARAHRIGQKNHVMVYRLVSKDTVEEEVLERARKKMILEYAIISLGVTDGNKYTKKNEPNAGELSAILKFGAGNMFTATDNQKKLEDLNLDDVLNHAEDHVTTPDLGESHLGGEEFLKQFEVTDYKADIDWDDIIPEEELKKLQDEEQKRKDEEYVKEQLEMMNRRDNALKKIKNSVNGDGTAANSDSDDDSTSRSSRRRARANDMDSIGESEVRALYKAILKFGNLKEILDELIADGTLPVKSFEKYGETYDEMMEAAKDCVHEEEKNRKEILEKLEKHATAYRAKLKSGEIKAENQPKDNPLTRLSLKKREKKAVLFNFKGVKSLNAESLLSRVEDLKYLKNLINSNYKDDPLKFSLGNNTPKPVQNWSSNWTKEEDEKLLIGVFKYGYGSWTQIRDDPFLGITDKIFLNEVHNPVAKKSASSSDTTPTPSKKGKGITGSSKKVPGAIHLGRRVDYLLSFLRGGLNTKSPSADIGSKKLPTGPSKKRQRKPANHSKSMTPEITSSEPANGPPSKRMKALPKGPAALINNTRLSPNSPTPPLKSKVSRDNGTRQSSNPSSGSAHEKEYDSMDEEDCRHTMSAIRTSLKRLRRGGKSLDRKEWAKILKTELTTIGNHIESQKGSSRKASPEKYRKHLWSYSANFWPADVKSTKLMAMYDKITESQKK

Sequence of Protein translocase subunit SecA (Escherichia coli (strain K12)) (P10408 whole entry): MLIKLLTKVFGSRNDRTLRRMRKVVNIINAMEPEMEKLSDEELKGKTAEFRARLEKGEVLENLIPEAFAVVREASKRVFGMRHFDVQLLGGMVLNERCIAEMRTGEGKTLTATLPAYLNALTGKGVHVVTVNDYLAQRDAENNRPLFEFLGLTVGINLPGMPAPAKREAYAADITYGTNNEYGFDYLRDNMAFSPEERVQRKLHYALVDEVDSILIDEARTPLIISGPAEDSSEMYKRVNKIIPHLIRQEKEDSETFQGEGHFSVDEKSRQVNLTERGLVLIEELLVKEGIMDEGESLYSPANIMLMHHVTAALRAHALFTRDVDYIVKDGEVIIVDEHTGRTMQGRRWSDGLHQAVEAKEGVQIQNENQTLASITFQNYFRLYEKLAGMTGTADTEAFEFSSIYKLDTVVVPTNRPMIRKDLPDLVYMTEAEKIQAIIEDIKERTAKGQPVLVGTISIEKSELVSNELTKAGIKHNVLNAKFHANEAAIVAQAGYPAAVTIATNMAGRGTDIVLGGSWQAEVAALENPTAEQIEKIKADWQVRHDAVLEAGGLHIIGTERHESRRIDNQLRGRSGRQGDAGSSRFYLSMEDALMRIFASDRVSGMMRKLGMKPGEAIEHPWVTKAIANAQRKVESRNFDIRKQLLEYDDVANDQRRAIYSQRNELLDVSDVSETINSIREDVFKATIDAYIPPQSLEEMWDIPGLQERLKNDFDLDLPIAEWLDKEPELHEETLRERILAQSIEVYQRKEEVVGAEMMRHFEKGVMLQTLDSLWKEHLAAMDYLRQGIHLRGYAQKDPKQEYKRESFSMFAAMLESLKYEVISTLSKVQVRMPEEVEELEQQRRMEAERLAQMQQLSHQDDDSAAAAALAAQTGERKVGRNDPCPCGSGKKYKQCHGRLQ
Sequence of Sialic acid-binding Ig-like lectin 9 (Homo sapiens) (Q9Y336 whole entry): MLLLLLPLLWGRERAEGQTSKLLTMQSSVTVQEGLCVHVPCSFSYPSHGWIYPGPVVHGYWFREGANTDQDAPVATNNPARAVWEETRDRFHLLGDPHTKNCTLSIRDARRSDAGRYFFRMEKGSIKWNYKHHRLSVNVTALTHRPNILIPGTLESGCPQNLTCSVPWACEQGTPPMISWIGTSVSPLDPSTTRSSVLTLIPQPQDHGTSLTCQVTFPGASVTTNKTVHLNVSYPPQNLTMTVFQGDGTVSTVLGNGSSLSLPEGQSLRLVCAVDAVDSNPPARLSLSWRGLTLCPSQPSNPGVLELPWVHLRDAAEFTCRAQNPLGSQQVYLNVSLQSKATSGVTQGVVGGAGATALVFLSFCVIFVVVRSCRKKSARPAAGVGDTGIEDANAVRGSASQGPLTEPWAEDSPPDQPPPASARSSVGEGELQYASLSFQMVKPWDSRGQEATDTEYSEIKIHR

Row | SMILES | Percent Effect [1] [%] | Percent Effect [2] [%] | Percent Effect [3] [%] | Percent Effect (Trypanosoma cruzi) [%] | Percent Effect [4] [%] | Percent Effect [5] [%] | Percent Effect (Homo sapiens) [%] | Percent Effect [6] [%] | Percent Effect [7] [%] | Percent Effect [8] [%]
1 | CC(O)CN1CCC(CNCc2ccccc2OC(F)(F)F)CC1 (stereo not given) | -4.07 | 10.3 | -7.91 | 7.98 | -1.64 | 9.81 | 2.5 | 0.478 | 10.8 | -0.0569
2 | Cc1cnn(CC2CCCN2CC(=O)Nc2cc(C)nn2C)c1 (stereo not given) | -2.33 | 5.2 | 5.19 | 2.8 | 1.02 | -5.44 | 0.341 | 4.9 | 16.5 | -7.89
3 | Cc1cc2cc(C(=O)N3CC[C@H](O)[C@]4(CCCO4)C3)ccc2o1 | -4.25 | 17.3 | 3.44 | 2.17 | -3.1 | 8.37 | -3.08 | 6.35 | 12.5 | -20.9
4 | Cc1cncc(C2CCCN(C(=O)c3ccc(C)[nH]c3=O)C2)n1 (stereo not given) | -4.08 | 20 | 0.301 | 1.58 | -1.33 | 18.4 | -10.4 | 5.29 | 17.5 | -23.9
5 | Cc1nn(C)cc1-c1cc(C(F)(F)F)c2c(C)nn(CC(=O)O)c2n1 | 0.552 | 14.7 | -7.53 | -2.56 | -0.885 | 7.72 | 24.1 | -1.06 | 0 | -17.3
6 | Cc1cc(CN2CCCC2c2noc(C)n2)no1 (stereo not given) | 3.19 | 2.67 | 5.36 | -2.41 | 3.99 | 6.7 | 2.71 | 0.526 | -2.56 | -6.2
7 | O=C1NC2(CCN(Cc3cccnc3)CC2)CC1c1ccncc1 (stereo not given) | -3.31 | 6.49 | -5.51 | -7.69 | -0.405 | 19 | -18.7 | 1.58 | 10.3 | 4.74
8 | c1ccc(-n2ncc(CNC3CCc4ncnn4C3)n2)cc1 (stereo not given) | -1.79 | 10.3 | 0.298 | 1.03 | 4.51 | 3.16 | 10 | 1.44 | 8.43 | 1.52
9 | O=C1CCC(C(=O)NCc2nn(-c3ccccc3)c3c2CCC3)CN1 (stereo not given) | -6.78 | 5.13 | -2.63 | -2.16 | -2.46 | 1.96 | 22 | 1.44 | 6.02 | 0.942
10 | CC(C)(C)c1nnc(CN2CCOC(Cn3cncn3)C2)o1 (stereo not given) | -3.4 | 17.9 | 1.77 | 9.67 | -6.56 | 4.18 | 8.6 | 4.31 | 18.1 | -4.15
11 | Cc1cn2c(n1)CCC(NC(=O)c1c[nH]c(C)n1)C2 (stereo not given) | -6.87 | -10.7 | 1.48 | 3.61 | 0 | 10.9 | 17.2 | 3.68 | 7.69 | -13.6
12 | COc1ccc(CN2CCC3(CC2)NC(=O)CC3c2ccncc2)cc1 (stereo not given) | -7.89 | -6.49 | 3.29 | -2.43 | -4.05 | 9.27 | 5.38 | -0.526 | 2.56 | -1.91
13 | O=C(c1cccnc1)N1CCn2nnc(COc3cccnc3)c2C1 | -4.23 | 1.3 | -1.59 | -6.13 | 4.45 | 14 | -1.63 | 7.89 | 7.69 | 2.46
14 | Cc1n[nH]c(=O)c2c(NC(=O)CN3CCC(O)CC3)oc(C)c12 | -1.08 | 10.3 | -12.1 | -8.17 | 0.41 | 19.4 | 21.8 | 4.31 | 10.8 | -5.11
15 | Cc1cc(C)n(CC2CCCCN2C(=O)c2ccc3nncn3c2)n1 (stereo not given) | -7.43 | 8 | 0.804 | 2.01 | -1.77 | 8.06 | 6.43 | 5.79 | 10.3 | -4.66
16 | O=S(=O)(c1ccccc1)N1CCCCC1c1cc[nH]n1 (stereo not given) | -1.23 | 9.33 | -5.11 | -6.71 | -1.77 | 13.5 | 19.2 | -3.17 | 0 | -28
17 | Cc1nc(-c2ccc(C(=O)O)cc2)cc(C2CCN(C(C)C)C2)n1 (stereo not given) | -2.82 | 12 | -4.91 | -1.18 | 4.87 | 10.7 | 8.94 | 5.29 | 15 | -22.5
18 | CC1CN(c2ccc(CNC(=O)c3ccn(C)c(=O)c3)cn2)CCO1 (stereo not given) | -4.46 | 16 | 0.777 | 1.61 | 5.32 | 7.72 | 6.29 | 3.68 | 15.4 | -8.09
19 | CC(C)c1nnc2n1CCN(C(=O)c1ccnc(N(C)C)c1)C2 | -5.81 | 10.7 | 7.33 | 0 | -5.76 | 16.9 | -3.26 | 3.68 | 10.3 | -12.4
20 | CN(C)c1cc(C(=O)N2CCN(S(C)(=O)=O)CC2)ccn1 | -7.92 | 10.3 | -9.31 | -5.35 | -2.46 | 6.23 | 25.7 | 4.31 | 8.43 | -0.991
21 | CCC1CN(C(=O)NCCOc2ccc3c(c2)OCO3)CCO1 (stereo not given) | 1.77 | 18.2 | -3.28 | -3.36 | 5.53 | 15.4 | 1.58 | 4.9 | 16.5 | -6.67
22 | Cc1cc(C)n(C2CCCN(C(=O)COCC(F)(F)F)C2)n1 (stereo not given) | -4.46 | 2.56 | 11.4 | 0.657 | 6.15 | -7.59 | -11.3 | 1.44 | -1.21 | -0.331
23 | Cn1c(C2CC2)nc2c1CCN(CCS(=O)(=O)c1ccccc1)C2 | -3.66 | -5.33 | 1.61 | 5.22 | 0 | -2.46 | 3.62 | 0.526 | 0 | -4.67
24 | O=C(CCCOc1ccccc1Cl)N1CCCC(n2cncn2)C1 (stereo not given) | -2.02 | 5.13 | -18.2 | 6.1 | -13.9 | -5.03 | -5.2 | 1.44 | 6.02 | 0.499
25 | Cc1cnc(CN(C)C2CCN(CCc3cnn(C)c3)C2)o1 (stereo not given) | -3.84 | 0 | 0.368 | -1 | 2.66 | 3.65 | 2.79 | 4.74 | 5.13 | -8.2
26 | O=C1NCc2ccc(NC(=O)C3CCCN3c3nccs3)cc21 (stereo not given) | 0.371 | -7.69 | 12.8 | 0.0939 | -1.23 | 1.96 | -7.22 | -0.478 | -6.02 | 105
27 | O=S(=O)(CCCN1CCCC1Cn1cncn1)c1ccccc1 (stereo not given) | 1.87 | 26 | -0.0999 | 1.49 | -4.71 | 17.4 | 2.97 | 9.8 | 21.2 | -10.1
